Results reported in PubChem BioAssay AID463173 (ICCB-Longwood Screening Facility, Harvard Medical School, 2010).
In all, about 52,000 compounds went through this assay and about 4,300 (8.3%) were called active. Shown is part of a subset that was picked to be rich in actives. A number with no mark means an inactive call. Rule as the data show it: active = survival mostly below about 52% (no sharp cut-off); inactive = mostly above about 56%.

What follows are compounds tested on DeltatarO mutant (assay: S. aureus survival, RN4220 and DeltatarO strains – OD600, teichoic acid synthesis inhibitors, primary screen (AID 463173)). Conditions: S. aureus RN4220 wild type/DeltatarO growth, OD600, 18 h, active compounds read low, screened at 18.75 µg/mL (by protocol).
For COC(=O)c1ccccc1NC(=O)CCCn1c(C)c2cnn(-c3ccccc3)c(=O)c2c1C, the survival was 90%.
With O=c1oc2ccccc2c(N2CCN(c3ccc(F)cc3)CC2)c1CN1CCCC1 the survival was 100%.
In the case of CCc1ccc(OCC(=O)NC(Cc2c[nH]c3ccccc23)C(=O)O)cc1 (configuration not stated), the survival is reported as 40% (active).
Work on COc1cccc(CNC(=O)CCn2c(=O)c3cccn3c3ccc(F)cc32)c1OC yielded a survival of 59%.
In the case of O=C(O)c1ccc(Nc2nc(-c3ccccc3)c3cc(Br)ccc3n2)cc1, the survival is reported as 21% (active).
Compound COc1ccc(Nc2oc(/C=C/c3cccc(OC)c3)nc2C#N)cc1 has a survival of 100%.
O=C(Cn1c(=O)sc2ccccc21)OCc1ccccc1 was tested, and the survival was 83%.
COc1ccccc1OCCCn1c(C2CC(=O)N(c3ccc(F)cc3)C2)nc2ccccc21 (configuration not stated) gave a survival of 76%.
Cc1cccc(OC(=O)CSc2nnc(-c3ccc4c(c3)OCO4)o2)c1C was tested, and the survival was 72%.
CCc1ccc(-n2c(=O)c3cccnc3n2CC(=O)N(CC)c2cccc(C)c2)cc1 was tested, and the survival was 94%.
For Cc1cccc(CS(=O)(=O)c2ncc(Cl)c(C(=O)Nc3nc4ccc(F)cc4s3)n2)c1, the survival was -1% (active).
Work on COc1ccc(C(=O)CC2(O)C(=O)N(CCc3ccccc3)c3ccc(Br)cc32)cc1OC (configuration not stated) yielded a survival of 53%.
In the case of O=S(=O)(Nc1cccc(-c2ccc(N3CCCCC3)nn2)c1)c1cccc(F)c1, the survival is reported as 91%.
For O=C(Cn1c(=O)c2cccn2c2ccccc21)NCc1ccccc1F, the survival was 84%.
COc1ccc(CCN2C(=O)c3[nH]nc(-c4ccccc4O)c3C2c2cccc(OC)c2)cc1 (configuration not stated) was tested, and the survival was 66%.
For CCSc1nc(-c2ccccc2)nc2c1Cc1c(CO)cnc(C)c1O2, the survival was 93%.
Work on COc1ccccc1OCC(=O)N(Cc1cccs1)C1CCS(=O)(=O)C1 (configuration not stated) yielded a survival of 53%.
COC(=O)c1c(NC(=O)CCCOc2ccc(C(C)(C)C)cc2)sc2c1C(C(=O)OC)CC2 (configuration not stated) was tested, and the survival was 3% (active).
For O=C(c1ccc(F)cc1)n1nc(-c2cccnc2)nc1NCc1ccccc1, the survival was 71%.
CCC(C)S(=O)(=O)c1oc(-c2cccs2)nc1S(=O)(=O)c1ccccc1 (configuration not stated) gave a survival of 53%.
Work on Cn1cnc(S(=O)(=O)N2CCC(C(=O)Nc3ccc(OC(F)(F)F)cc3)CC2)c1 yielded a survival of 92%.
COc1ccc(-c2nn[nH]n2)cc1 gave a survival of 105%.
In the case of CCN(C(=O)C1CCCN(c2ncnc3c2nc2n3CCCCC2)C1)c1cccc(Cl)c1 (configuration not stated), the survival is reported as 82%.
For CCOC(=O)c1cnc2cc(C(F)(F)F)ccc2c1N1CCN(c2ccc(F)cc2)CC1, the survival was 57%.
With CN1C(=O)Cc2cc(S(=O)(=O)NCCc3ccccc3)ccc21 the survival was 123%.
For Cc1ccccc1CNC(=O)CCC(=O)N1CC2CCCN2c2ccccc21 (configuration not stated), the survival was 55%.
In the case of CCCCOc1ccc(C(=O)Nc2onc3c2CCCC3)cc1, the survival is reported as 49% (active).
CCc1ccccc1NC(=O)C(Cc1cccc(OC)c1)c1nn[nH]n1 (configuration not stated) gave a survival of 54%.
With Cc1ccc(NC(=O)c2oc3ccc(S(=O)(=O)N4CCOCC4)cc3c2C)c(C)c1 the survival was 125%.
With CCN1CCC(N(Cc2ccc(F)cc2)C(=O)Nc2cc(Cl)ccc2C(=O)OC)CC1 the survival was 85%.
CCc1ccc(C(=O)CC2(O)C(=O)N(CCc3ccccc3)c3ccc(Br)cc32)cc1 (configuration not stated) was tested, and the survival was 52%.
With Cc1cccc(-n2c3c(cc(-c4nc(-c5ccc(Cl)cc5)cs4)c2=O)C(=O)CC(C)(C)C3)c1 the survival was 62% (active).
Work on CC(C)(C)C1CCc2c(sc(NC(=O)c3cccc(Cl)c3)c2C(N)=O)C1 (configuration not stated) yielded a survival of 70%.
With CCOC(=O)c1c(C)n(-c2ccccc2)c2ccc(OC(=O)COc3ccccc3)cc12 the survival was 70%.
For O=C(Cn1ncc2c([nH]c3ccccc32)c1=O)NCc1cccc(Cl)c1, the survival was 20% (active).
In the case of Cc1nc2ccc(S(=O)(=O)NC(C(=O)NCc3ccccc3Cl)C(C)C)cc2s1 (configuration not stated), the survival is reported as 102%.
In the case of COC(=O)c1ccc(NC(=O)CSc2ccc(-c3cccs3)nn2)cc1, the survival is reported as 85%.
In the case of Cc1ccc2nc(-c3ccccn3)c(Nc3ccc(F)cc3)n2c1, the survival is reported as 10% (active).
In the case of CCc1ccc(-n2nc(C)c3c(C)cc(=O)n(CC(=O)Nc4cc(Cl)ccc4OC)c32)cc1, the survival is reported as 52% (active).
Compound CCc1ccc(NC(=O)CCCn2nc(C)c3c(C)n(-c4ccccc4)nc3c2=O)cc1 has a survival of 81%.
For CC1CCN(c2ncnc3c2nnn3C)CC1, the survival was 92%.
CNc1nc2c(c(=O)[nH]c(=O)n2C)n1Cc1cccc2ccccc12 showed a survival of 85%.
With COc1ccc2c(c1)CC(C(=O)NCCCN1CCN(c3ccccc3F)CC1)CO2 (configuration not stated) the survival was 87%.
In the case of N#CC(C#N)=Cc1cn(-c2ccccc2)nc1-c1ccccc1, the survival is reported as 68%.
O=C(COc1ccccc1F)Nc1c(C(=O)Nc2cccc(F)c2)oc2ccccc12 gave a survival of 75%.
For O=C(NC1CC(=O)N(c2ccccc2)C1)C(c1ccccc1)c1ccccc1 (configuration not stated), the survival was 89%.
In the case of CC(=O)Nc1nonc1-c1nnc(SCC(=O)Nc2ccc(C)c(Cl)c2)n1-c1ccccc1, the survival is reported as 49%.
With CN(C)c1ccc(NC(=O)CSC2=Nc3ccccc3C3=NC(CCC(=O)NCc4cccs4)C(=O)N23)cc1 (configuration not stated) the survival was 75%.
In the case of CCOc1cccc2cc(-c3nc4sc5c(c4c(=O)[nH]3)CCC(C(C)(C)C)C5)c(=O)oc12 (configuration not stated), the survival is reported as 79%.
Cc1ccc(CNC(=O)C(C)n2nc(C)n3c(cc4sccc43)c2=O)cc1 (configuration not stated) gave a survival of 111%.
COC(=O)C1C(=O)C2=C(CC1C)Nc1ccccc1NC2c1cc(F)ccc1F (configuration not stated) was tested, and the survival was 82%.
For Cc1ccccc1OCc1ccc(-c2nc(C#N)c(N3CCCCC3)o2)o1, the survival was 99%.
In the case of CCC(=O)N1CCc2cc(S(=O)(=O)NC(Cc3ccccc3)C(=O)Nc3ccccc3C)ccc21 (configuration not stated), the survival is reported as 118%.
CCOCCCNC(=O)c1ccc(NC(=O)N2CCCCc3ccccc32)cc1 showed a survival of 89%.
With COc1cccc(-c2cn3c(n2)sc2cc(C(=O)NCCCc4ccccc4)ccc23)c1 the survival was 54%.
CCc1nn2c(=O)cc(COC(=O)c3ccc4c(c3)OCO4)nc2s1 gave a survival of 76%.
For CC(=O)Nc1n[nH]c(-c2ccc(C)cc2)c1C, the survival was 94%.
Cc1ccccc1C(=O)NCCc1sc(-c2ccc(Cl)cc2)nc1C gave a survival of 100%.
Cc1cc(C)cc(NC(=O)CSc2nc(-c3ccccc3)c3cc(F)ccc3n2)c1 showed a survival of 87%.
Work on COC(=O)c1cc2sc(Cl)cc2n1Cc1nc(-c2ccccc2C)oc1C yielded a survival of 78%.
CCC1=NN(C(=O)Cc2ccccc2)C(O)(c2ccccc2)C1 (configuration not stated) gave a survival of 77%.
CCOC(=O)C1=C(CN(CC)Cc2ccccc2)NC(=O)NC1c1ccc(OC)cc1 (configuration not stated) showed a survival of 65%.
In the case of COc1ccc(NS(=O)(=O)c2ccc(-c3cnc(C4CC4)o3)cc2)cc1Cl, the survival is reported as 124%.
For COC(=O)c1cc2oc(C)cc2n1CC(=O)Nc1ccc(OC)c(OC)c1, the survival was 131%.
O=C(NCCc1nc2ccccc2n1Cc1ccc(Cl)cc1Cl)c1ccco1 was tested, and the survival was 49% (active).
Compound COC(=O)c1scc(-c2ccc(C)cc2)c1S(=O)(=O)N1CCN(c2ccccc2F)CC1 has a survival of 118%.
In the case of C=CCNC(=O)Cc1c(O)c2ccccc2[nH]c1=O, the survival is reported as 101%.
Cc1ccc(-n2ncc(C(=O)NC3CCCC3)c2C2CCN(C(=O)OC(C)(C)C)CC2)c(C)c1 was tested, and the survival was 70%.
CCCCN(CC)CCCNC(=O)c1cc2c(=O)[nH]c3ccccc3c2n1C showed a survival of 90%.
Work on CC1(C)CC(=O)C(C=NCCCN2CCCC2=O)=C(O)C1 yielded a survival of 94%.
Work on CC(C)C(=O)Nc1nnc(SCc2cc(=O)n3ccccc3n2)s1 yielded a survival of 86%.
In the case of O=C(Nc1ccc(C(=O)N2CCN(c3ccc(F)cc3)CC2)cc1)c1nsc2ccccc12, the survival is reported as 81%.
Cc1ccc2nc(Nc3ccc(C)c(F)c3)c3nncn3c2c1 was tested, and the survival was 38% (active).
N#Cc1ccccc1NC(=O)C(=O)NCCc1csc(-c2ccc(C(F)(F)F)cc2)n1 was tested, and the survival was 85%.
CCOc1ccc(CCNC(=O)C(CC)n2nc(C)c3c(C)n(-c4ccccc4)nc3c2=O)cc1 (configuration not stated) showed a survival of 69%.
Cc1ccc2c(c1)c(=O)c1ccccc1n2CCCC(=O)Nc1ccc(F)cc1F was tested, and the survival was 49% (active).
In the case of Cc1ccc(-c2c(C(=O)N(C)Cc3ccccc3)oc(=O)c3ccccc23)cc1, the survival is reported as 24% (active).
Compound CN(C)CCNC(=O)c1ccc(Cn2c(SCc3ccc(F)cc3)nc3cccnc32)cc1 has a survival of 131%.
With CC(C)CCNC(=O)CCC(=O)N1Cc2ccccc2Oc2ncccc21 the survival was 55%.
With Cc1cccc(NC(=O)CSc2nc(C)c(Cc3ccccc3)c(=O)[nH]2)c1 the survival was 18% (active).
With O=C(CCSCc1cnn(-c2ccccc2)c1-n1cccc1)NCc1ccccc1Cl the survival was 54% (active).
For CSc1cccc(Nc2cc(C(=O)NCCCN(Cc3ccccc3)C(C)C)c3ccccc3n2)c1, the survival was 88%.
With CCn1c2ccccc2c2cc(CN3CCN(Cc4ccccc4Cl)CC3)ccc21 the survival was -1% (active).
COc1ccccc1NC(=O)CSc1oc(-c2ccccc2)nc1S(=O)(=O)c1ccccc1 showed a survival of 145%.
O=S(=O)(NC1CCCCC1)c1cc(Cl)ccc1Cl gave a survival of 96%.
For CCSc1nnc(NC(=O)c2cc(=O)c3cc(C)c(C)cc3o2)s1, the survival was 44% (active).
With Cc1oc2ccc(O)c(CN3CCN(Cc4ccccc4)CC3)c2c1C(=O)Nc1cccc(Cl)c1C the survival was 72%.
